From PubChem BioAssay AID488969 (Vanderbilt High Throughput Screening Facility, 2010)
The full ranking holds about 110,000 compounds; the median of “z-score” is about -0.1, and the highest 2% start at about 2. The list comes from a sample in which the highest values are over-represented; it also holds similar structures and randomly drawn compounds. The source made the active and inactive calls.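 The calls were made as follows: active = z-score in the third read window above 3 or below -3; inactive = the rest.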

These molecules were tested against Metabotropic glutamate receptor 8 (Rattus norvegicus) (UniProt P70579) (assay: mGluR8 Gi/Go-coupled signaling modulation – cell-based, rat, thallium flux, HTS, primary screen (AID 488969)). Conditions: HEK293 rat mGluR8, GIRK (G protein-gated inwardly rectifying potassium channel) thallium flux, FluoZin2; at 10 µM; stronger effect = higher value; submaximal glutamate (EC20) added with thallium.
Metabotropic glutamate receptor 8 (Rattus norvegicus), sequence (P70579 whole entry, looked up): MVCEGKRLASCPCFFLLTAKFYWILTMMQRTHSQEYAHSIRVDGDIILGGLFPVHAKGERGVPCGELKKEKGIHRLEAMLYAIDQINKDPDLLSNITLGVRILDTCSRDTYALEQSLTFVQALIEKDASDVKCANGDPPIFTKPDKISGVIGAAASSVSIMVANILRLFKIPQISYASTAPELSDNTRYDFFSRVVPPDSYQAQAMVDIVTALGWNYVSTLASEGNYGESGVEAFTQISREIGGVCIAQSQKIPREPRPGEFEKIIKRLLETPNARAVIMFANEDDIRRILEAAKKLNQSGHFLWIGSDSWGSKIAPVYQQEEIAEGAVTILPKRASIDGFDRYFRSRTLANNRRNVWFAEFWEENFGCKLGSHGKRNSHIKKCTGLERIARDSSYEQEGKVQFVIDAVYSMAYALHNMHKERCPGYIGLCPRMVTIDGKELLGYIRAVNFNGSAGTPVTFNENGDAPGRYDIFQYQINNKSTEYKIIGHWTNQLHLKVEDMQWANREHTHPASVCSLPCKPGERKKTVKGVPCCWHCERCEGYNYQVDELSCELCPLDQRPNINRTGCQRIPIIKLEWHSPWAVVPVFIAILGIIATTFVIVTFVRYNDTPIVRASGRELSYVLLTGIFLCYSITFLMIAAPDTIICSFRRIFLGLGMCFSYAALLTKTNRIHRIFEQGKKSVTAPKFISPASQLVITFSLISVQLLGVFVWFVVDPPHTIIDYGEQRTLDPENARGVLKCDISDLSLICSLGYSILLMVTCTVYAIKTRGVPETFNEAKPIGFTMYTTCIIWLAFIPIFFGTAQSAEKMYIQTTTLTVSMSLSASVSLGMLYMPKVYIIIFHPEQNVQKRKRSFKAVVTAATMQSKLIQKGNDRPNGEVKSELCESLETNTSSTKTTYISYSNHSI
COc1ccc(-c2noc(CCC(=O)NCC3CCN(Cc4cccc(C)c4)CC3)n2)cc1 showed a z-score of 0.183.
With COc1ccc(N2C(=O)CC(Nc3ccc(C)cc3)C2=O)cc1 (centres undefined) the z-score was -0.557.
With N#Cc1ccc(-n2c(-c3ccccc3)nnc2-c2ccccc2)cc1C#N the z-score was 0.19.
Cn1cc(-c2nc3ccccc3[nH]2)c2ccccc21 was tested, and the z-score was -1.41.
Molecule CC(C)n1c(NCCc2ccccc2)nc2c1c(=O)n(C)c(=O)n2C has a z-score of 2.39.
O=C1c2ccccc2C(=O)N1CCn1c(=O)oc2ccccc21 showed a z-score of 1.56.
Work on CN(C)c1nc(Oc2ccc(N)cc2)nc(N(C)C)n1 yielded a z-score of 0.322.
COCCNC(=O)c1onc(CSc2ccc(C)c(C)c2)c1C(=O)O was tested, and the z-score was -0.0285.
In the case of CCc1ccc(C(C)NC(=O)/C=C/c2ccc(Br)cc2)cc1 (centres undefined), the z-score was -0.0914.
In the case of O=C(NC1CC1)c1ccc(CSCc2cccc(F)c2)o1, the z-score was 4.11 (active).
In the case of CCCN1C/C(=C/c2ccc3c(c2)OCO3)C(=O)/C(=C/c2ccc3c(c2)OCO3)C1, the z-score was -0.565.
In the case of O=C(c1cnn2c(C(F)(F)F)cc(-c3ccc4c(c3)OCO4)nc12)N1CCCC1, the z-score was -0.369.
For O=C(CCCn1c(=S)[nH]c2cc3c(cc2c1=O)OCO3)N1CCN(c2ccc(F)cc2)CC1, the z-score was -0.237.
In the case of O=C1NC(=S)SC1=C1CCCC1, the z-score was 1.36.
CC1(C)CC(=O)N(CC(=O)NCc2ccccc2)c2ccccc2S1(=O)=O showed a z-score of -0.409.
With O=C(c1cc2sccc2n1Cc1ccccc1)N1CCCc2ccccc21 the z-score was -0.795.
For O=C(Nc1ccccc1N1CCCC1)c1ccco1, the z-score was -0.0103.
In the case of O=C(Oc1ccc([N+](=O)[O-])cc1)c1cccnc1, the z-score was -0.0965.
N=c1nc(-c2ccccc2)ccn1O was tested, and the z-score was 2.64.
N=c1n(Cc2ccccc2)c2ccccc2n1CC(O)c1ccccc1 (centres undefined) gave a z-score of 0.899.
With O=C(/C=C/c1ccc(Br)cc1)c1ccco1 the z-score was -0.0794.
In the case of Cc1ccc(-n2c(CSc3nc(C)cc(C)n3)nnc2SCC(=O)NCc2ccco2)cc1, the z-score was 8.78 (active).
CCOC(=O)c1ccc(S(=O)(=O)NCC(c2ccc(N(C)C)cc2)c2c[nH]c3ccccc23)cc1 (centres undefined) showed a z-score of 0.201.
Work on O=C(CCC(=O)OCC(=O)c1cccc([N+](=O)[O-])c1)Nc1ccccc1Cl yielded a z-score of 0.0825.
Work on CCCn1nnc(NC(=O)COc2cc(C)ccc2C(C)C)n1 yielded a z-score of 2.14.
COc1ccc(OC)c(/C(O)=C/C(=O)C(=O)Nc2cc(C)cc(C)c2)c1 showed a z-score of 0.571.
Work on CCOC(=O)C1[C@H]2C(=O)N(CCCOC)C[C@]23C=C[C@H]1O3 (some centres undefined) yielded a z-score of -0.0146.
Clc1ccc2c(NNc3ccccc3Cl)ccnc2c1 was tested, and the z-score was -0.353.
Molecule COc1ccccc1NC(=O)Cc1nn(C)c(=O)c2ccccc12 has a z-score of -0.677.
With COC(=O)c1ccccc1NC(=S)NC(=O)c1ccccc1C the z-score was 1.1.
Molecule COc1ccc(C(=O)NNC(=O)CN2CCC(n3nnc4cc(F)ccc43)CC2)cc1 has a z-score of -0.223.
Oc1ccc(/C=N/N=C(c2ccccc2)c2ccccc2)c(O)c1O was tested, and the z-score was -0.213.
COC(=O)c1[nH]c2ccc(F)cc2c1NC(=O)CCN1CCN(Cc2ccc3c(c2)OCO3)CC1 showed a z-score of -0.752.
For Cc1ccnc(NC(=O)CCC(=O)N(CC(=O)NC2CCCCC2)c2cccc(C)c2C)c1, the z-score was -0.622.
With CNc1cccc2c1C(=O)c1ccccc1C2=O the z-score was -0.102.
In the case of Cc1ccc(C)c(N2CCN(S(=O)(=O)c3c(C)noc3/C=C/N(C)C)CC2)c1, the z-score was -0.559.
In the case of CCn1nc(NC(=O)c2ccccn2)c2cc3cc(C)ccc3nc21, the z-score was -0.417.
For COc1ccc(-c2nc(C#N)c(NCCCN(C)C)o2)cc1OC, the z-score was 11.2 (active).
In the case of COC(=O)c1ccc(/C=N/NC(=O)CC(=O)NCC(C)C)cc1, the z-score was -0.0626.
With NS(=O)(=O)c1ccc(S(=O)(=O)N2CCCC2)cc1 the z-score was 3.11 (active).
O=C(OCCN1C(=O)CCC1=O)c1ccc(S(=O)(=O)N2CCCCC2)cc1 gave a z-score of -1.06.
COc1ccc(Cn2cnc3sccc3c2=O)cc1 gave a z-score of -0.167.
For NCCCCCc1nnc(SCc2ccc(Cl)cc2Cl)o1, the z-score was 2.74.
Work on CN(C)CCCNc1oc(-c2cccc(Cl)c2)nc1C#N yielded a z-score of -0.825.
CC(=O)Nc1cccc(NC(=O)CSc2nnc(Cc3cccn3C)n2-c2ccc(C)cc2)c1 was tested, and the z-score was -0.278.
With COC(=O)c1ccccc1NC(=O)CSc1nnc(Cc2ccc(Cl)cc2)o1 the z-score was -0.323.
Work on O=C(CNC(=O)c1cccs1)NC1=NCCS1 yielded a z-score of 0.647.
Work on Cc1ccc(C(=O)O)cc1S(=O)(=O)N1CCOCC1 yielded a z-score of -0.267.
Molecule O=C(NNC(=O)c1ccccc1Br)c1ccc(Cl)cc1 has a z-score of 0.075.
Molecule COC(=O)c1ccc(C(=O)NC(=S)Nc2nc3c(s2)CC(C)CC3)cc1 (centres undefined) has a z-score of 0.17.
With O=C(CN1CCN(CC(=O)Nc2ccccn2)CC1)Nc1ccccn1 the z-score was -0.212.
For COc1ccc(/C=C/C(=O)NC(C)C)cc1Br, the z-score was -0.339.
For Cc1cc(N/C(=N\S(=O)(=O)c2ccc(F)cc2F)c2ccccc2)no1, the z-score was 0.0702.
With O=C(NC(=S)Nc1ccc(N2CCOCC2)cc1)c1cccc(Cl)c1 the z-score was 4.95 (active).
For Clc1ccc(CSc2nnc(-c3ccccn3)n2Cc2ccco2)c(Cl)c1, the z-score was 0.104.
O=C(N/N=C\c1ccc([N+](=O)[O-])s1)c1cncc(Br)c1 showed a z-score of -0.156.
Molecule CCOC(=O)c1c(NC(=O)CSc2nncs2)sc(C)c1-c1ccccc1 has a z-score of -0.117.
For CC(C)CCNC(=O)Cn1c(=O)oc2cc(S(=O)(=O)N3CCc4ccccc43)ccc21, the z-score was -0.186.
With CC1SC(c2ccccc2Cl)NC1=O (centres undefined) the z-score was -0.0543.
CCOC(=O)Cc1csc(SCC(=O)Nc2cccc(Cl)c2)n1 gave a z-score of 0.368.
In the case of COCCNS(=O)(=O)c1ccc(-c2ccc(C)cc2)cc1, the z-score was -0.0903.
Molecule O=C(Nc1ccc(Cl)cc1)N1CCCN(Cc2ccccc2F)C1 has a z-score of -0.218.
With CC(=O)c1cn(CC(=O)NCc2ccco2)c2ccccc12 the z-score was -0.774.
Work on Cc1ccc(NC(=S)N/N=C/c2c(C)nn(-c3ccccc3)c2N2CCCC2)cc1 yielded a z-score of 0.376.
Cc1ccccc1Nc1nc2ccccc2s1 was tested, and the z-score was 0.103.
In the case of Cc1ccc(C(=O)O/N=C/c2ccc3c(c2)OCO3)cc1, the z-score was -0.102.
Work on O=C(Nc1ccc(F)cc1F)c1ccc(-n2cncn2)nc1 yielded a z-score of -0.0309.
In the case of CCOc1ccc(/C=C(\C#N)C(=O)Nc2cccnc2)cc1, the z-score was -0.416.
O=C(COC(=O)[C@H](Cc1c[nH]c2ccccc12)NC(=O)c1ccc(Cl)cc1)Nc1ccc2c(c1)OCO2 was tested, and the z-score was 0.558.
In the case of Cc1ccc(S(=O)(=O)c2c(C)cc(C)nc2Cl)cc1, the z-score was -0.0793.
Cc1ccc(CNCCC2=CCCCC2)cc1 was tested, and the z-score was 2.07.
With N#CC(C#N)=C1C=C2C=C(N3CCCCC3)CCC2CC1 (centres undefined) the z-score was 10.9 (active).
Work on Clc1ccc(/C=N/Nc2nc(Cl)nc3ccccc23)cc1 yielded a z-score of 2.24.
For O=C(NC(=S)Nc1nc2c(s1)CCCC2)c1ccccc1, the z-score was 4.37 (active).
